Data published in PubChem BioAssay.

Test: compound effects on hepatocellular carcinoma cell viability – HepG2, calcein-AM fluorescence, 48 h, basal, profiling panel (AID 1164); also: test concentration not given here
Details: higher = more signal

Compound	z-score
COCCOC(=O)N1C(=O)[C@@]2(c3cc(C#CC4(O)CCCCCC4)ccc31)[C@H](C(=O)N1CCN(c3ncccn3)CC1)[C@H]1C(=O)O[C@H](c3ccccc3)[C@H](c3ccccc3)N1[C@@H]2c1ccc(OCCO)cc1	-0.118
CS(=O)(=O)CCOC(=O)C1=CC(CCCO)=CC(c2cccs2)N(Cc2cccc(OC(F)(F)F)c2)C=C1C(=O)OCCS(C)(=O)=O (stereo unspecified)	0.464
N#Cc1ccc(NN2C(C(O)c3cc(C(F)(F)F)cc(C(F)(F)F)c3)C=CC3C(=O)N(c4ccccc4)C(=O)C32)cc1 (stereo unspecified)	-1.22
COC(=O)C1(C)C=C2C(=C(c3ccccc3)C(=O)C2C)CN1 (stereo unspecified)	-1.26
COC(=O)CC=C[C@H](C)[C@@H](OCc1ccccc1Br)C(C)C	1.34
CC(=O)OC[C@H]1O[C@H](CCON=C[C@@H](C)[C@H](OCc2ccccc2)C(C)C)C=C[C@@H]1OC(C)=O	-0.737
CC(CCN1CCCCc2nc(C)c(C)cc21)=NOC(C)CN1CCCCc2nc(C)c(C)cc21 (stereo unspecified)	-1.12
CCN1C(=O)[C@H]2[C@H]3[C@H](O)[C@H](O)CC(=NOCc4ccccc4)[C@@H]3CC[C@H]2C1=O	1.43
CC(=O)OC[C@H]1O[C@H](CCON=C(C)CCN2CCc3nc(-c4ccccc4)c(-c4ccccc4)cc3C2)C=C[C@@H]1OC(C)=O	0.2
CN(C)CCCNC(=O)[C@@H]1c2ccccc2C(=O)N(Cc2cc(F)cc(C(F)(F)F)c2)[C@H]1c1ccc(CO)cc1	-0.318
CC(CCC(=O)OC[C@H]1O[C@H](C#Cc2ccccc2)C=C[C@@H]1Oc1ccc(C)cc1)=NOC[C@@H](O)[C@H]1O[C@@H]2OC(C)(C)O[C@@H]2[C@H]1O	0.0263
CC(C)N1CC=CC23O[C@@H]4C=CCCOC(=O)C4[C@H]2C(=O)N(CCCCCCO)[C@@H]3C1=O (stereo partly specified)	0.677
O=C1[C@H]2[C@H]3[C@H](O)[C@H](O)CC(=NOC[C@@H](O)COCc4ccco4)[C@H]3CC[C@H]2C(=O)N1C1CCCCC1	0.187
CO[C@@H]1COC(=O)CCC[C@@H](C)[C@H](OC)COC(=O)CCC[C@H]1C	-0.125
O=C1NC(=O)C2C1C=CC(C(O)Cc1ccccc1)N2Nc1ccccn1 (stereo unspecified)	1.16
CC(C)(C)OC(=O)CC[C@]1(C(=O)NCc2ccccc2)N=C(c2ccc(OCCCO)cc2)O[C@H]1c1ccccc1	-0.329
CC(C)(C)OC(=O)CC[C@]1(C(N)=O)COC(c2ccc(OCCCO)cc2)=N1	0.0668
CC(C)CON=C1C[C@@H](O)[C@@H](O)[C@@H]2[C@@H]3C(=O)N(Cc4ccccc4)C(=O)[C@@H]3CC[C@@H]12	-0.946

Compound	z-score
C=CCOC(=O)[C@H]1[C@@H]2C(=O)O[C@@H](c3ccccc3)[C@@H](c3ccccc3)N2[C@@H](c2ccc(OCCOC(=O)[C@H]3C[C@H]4C(=O)N[C@@H](Cc5ccccc5)C(=O)N4[C@H]3c3ccc(O)cc3)cc2)[C@]12C(=O)Nc1ccccc12	0.642
O=C1[C@H]2[C@H]3[C@H](O)[C@H](O)CC(=NOCc4ccccc4)[C@H]3CC[C@H]2C(=O)N1c1ccc(F)cc1F	-0.196
COC(=O)C1=C(C)[C@@H](O)[C@@H](C)[C@H](c2c(OC)c(OC)c(C)c(OC)c2OC)O1	0.287
COC(=O)[C@@]1(Cc2ccc(OC)cc2)[C@H]2c3cc(C(=O)N4CCCC4)n(Cc4cc(F)c(F)c(F)c4)c3C[C@H]2CN1C(=O)c1ccccc1	-0.521
CC(CCC(=O)OC[C@H]1O[C@H](C#Cc2ccccc2)C=C[C@@H]1Oc1ccc(C)cc1)=NO[C@@H](C)c1cn([C@H](CO)Cc2ccccc2)nn1	-0.982
CC(C)NC(=O)[C@@]1(c2ccc([N+](=O)[O-])cc2)CC(=O)N(CC23CC4CC(CC(C4)C2)C3)[C@@H]1c1ccc(CO)cc1I	-4.89
COC(=O)[C@H](C)NC(=O)CCC1CC(OC(=O)NCCc2ccc(F)cc2)CC2(CCCC(COC(=O)NCCc3ccc(Cl)cc3)O2)O1 (stereo partly specified)	0.649
C=C(CCCC)C(=O)CC[C@@H](OC(C)=O)c1cccc(OCCO)c1	-2.45
CCOC(=O)[C@H](CC(C)C)NC(=O)CCC1CC(OC(=O)NCc2cccc3ccccc23)CC2(CCCC(COC(=O)NCCc3ccccc3OC)O2)O1 (stereo partly specified)	-0.766
CCCCCN1CC=CC23O[C@@H]4C=CCOC(=O)[C@@H]4[C@H]2C(=O)N(C(CO)C(C)C)[C@@H]3C1=O (stereo partly specified)	-0.0721
CCOC(=O)[C@H](CC(C)C)NC(=O)CCC1CC(OC(=O)NCc2cccc3ccccc23)CC2(CCCC(COC(=O)NCCN3CCOCC3)O2)O1 (stereo partly specified)	-0.667
Cc1ccc(F)cc1S(=O)(=O)N[C@@H]1CCN(Cc2ccc(CC(C)C)cc2)C1	-1.8
O=C1[C@H]2[C@H]3[C@H](O)[C@H](O)CC(=NOC[C@@H](O)COCc4ccco4)[C@@H]3CC[C@H]2C(=O)N1c1ccc(F)cc1F	-1.22
CCCNC(=O)[C@@H]1c2ccccc2C(=O)N(c2ccc(C)cn2)[C@H]1c1ccc(CO)cc1	-0.108
CC[C@@H](c1ccccc1)n1c(=O)n2n(c1=O)[C@H]1[C@H](O)[C@@H]3O[C@@H]3C(=NOCC=C(C)CCC=C(C)C)[C@H]1CC2	-1.48
CC(C)[C@@H](OCc1ccccc1)[C@H](C)C=NO[C@H](C)c1cn([C@H](CO)Cc2ccccc2)nn1	0.235
Cc1cc2c(c(=O)o1)[C@H](O)[C@H]1O[C@H]1C2=O	-1.03
COCCCNC(=O)[C@]1(Cc2ccccc2)N=C(c2ccc(OCCCO)cc2)O[C@@H]1c1ccccc1	0.0484
